SMILES strings stand for the structures. Unmarked numbers belong to inactive results. Results filed as inconclusive are left out. Calls of active or inactive are those of the source. Unless noted, calls follow the shape of the dose curve; as a rule, active = well fitted curve in the direction sought with a large enough effect in the repeat runs; inconclusive = weak or mixed curves; inactive = no such curve, though single readings can be large; an effect the other way counts as inactive or inconclusive.

Consider 29 compounds from PubChem BioAssay (Tox21).

Experiment [1] in a line: A CellTox Green Cytotoxicity Assay to monitor cytotoxicity in HepG2 cells - 8 hour (AID 1224890). Also: nearly all actives have a fitted effect of over 45% in size. A digest of the protocol: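 HepG2, 600 cells/well premixed w/ CellTox Green; 5 h settle, 37 C/5% CO2; pintool cpd add (DMSO); 37 C, 40 h; fluorescence read at 0, 8, 16, 24, 32, 40 h.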
The nature of experiment [2]: qHTS assay to identify small molecule antagonists of the estrogen receptor alpha (ER-alpha) signaling pathway using the BG1 cell line in the presence of 0.1 nM 17-beta-estradiol - cell viability counter screen (AID 1259241). Also: nearly all actives have a fitted effect of over 40% in size. A digest of the protocol:
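Viability in VM7Luc4E2 cells after 22 hr compound exposure under 0.1 nM 17beta-estradiol stimulation, by CellTiter-Fluor.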
On the technique in general: qHTS replaces the single test concentration by a dilution series.

The target of experiment [3] is Estrogen receptor (Homo sapiens) (UniProt P03372). Nature of the experiment: qHTS assay to identify small molecule antagonists of the estrogen receptor alpha (ER-alpha) signaling pathway using the BG1 cell line in the presence of 0.1 nM 17-beta-estradiol (AID 1259244). Also: nearly all actives have a fitted effect of over 50% in size. A digest of the protocol:
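Luminescence after ONE-Glo (30 min, room temperature) measured ERE-luciferase activity in VM7Luc4E2 cells treated 22 h with compound and 0.1 nM final 17beta-estradiol as stimulator.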

Experiment [4] in a line: qHTS assay to identify small molecule HDAC inhibitors (AID 1259364). Also: potency is read from the fitted curve at half-maximal effect.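 Also: wild-type HCT-116 cells with endogenous class I/II HDAC activity; nearly all actives have a fitted effect of over 45% in size.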 A digest of the protocol:
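HCT-116 (wild type), 1,500 cells/well, overnight; compound 2 hr 37C 5% CO2; HDAC-Glo I/II reagent 30 min RT; luminescence readout.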

Experiment [5] is described as follows: qHTS assay to identify small molecule HDAC inhibitors - cell viability counter screen (AID 1259365). Also: series mostly up to about 92 µM; nearly all actives have a fitted effect of over 50% in size. A digest of the protocol:
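Cytotoxicity was gauged in wild-type HCT-116 cells after a brief 2hr treatment with DMSO-dissolved compounds at 37C and 5% CO2, using CellTiter-Glo luminescence developed for 30min at room temperature.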

Experiment [6] is described as follows: qHTS assay to identify small molecule agonists of the sonic hedgehog signaling (Shh) pathway - cell viability counter screen (AID 1259366). Also: nearly all actives have a fitted effect of over 50% in size. A digest of the protocol: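 Stable Gli1-Luc NIH/3T3 clone, 2,000 cells/well. Compound exposure 24hr at 37C. Read-out: CellTiter-Fluor fluorescence.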
A short description of experiment [7]: qHTS assay to identify small molecule antagonists of the sonic hedgehog signaling (Shh) pathway - cell viability counter screen (AID 1259367). Also: nearly all actives have a fitted effect of over 55% in size. A digest of the protocol: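 Viability was read by CellTiter-Fluor fluorescence in the same wells, reagent added 23 hr into compound treatment and incubated 1 hr at 37C. The 3T3 Gli1-Luc reporter cells (2,000/well) received conditioned medium after compound and ran 24 hr.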

The nature of experiment [8]: qHTS assay to identify small molecule antagonists of the androgen receptor (AR) signaling pathway using the MDA cell line in the presence of 0.5 nM R1881 - cell viability counter screen (AID 1259242). Also: nearly all actives have a fitted effect of over 45% in size. A digest of the protocol:
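Live-cell protease fluorescence, CellTiter-Fluor, 30 min at 37C. Cells: MDA-kb2, 3,000/well, preincubated 5 hr. Compounds plus 0.5 nM R1881 final, 16 hr, 37C, 0% CO2.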

A short description of experiment [9]: qHTS assay to identify small molecule phospholipidosis (PLD) inducers (AID 1259344; active = well fitted curve in the direction sought with a large enough effect; an effect the other way counts as inactive or inconclusive; also: potency is read from the fitted curve at half-maximal effect). A digest of the protocol: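 Phospholipid accumulation was scored by imaging: fixed, Hoechst-counterstained HepG2 cells stained with LipidTOX Red after 24 h compound exposure at 37 C. Read-outs were pit count and pit intensity per well or per cell, with amiodarone and DMSO controls.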

Experiment [10] deals with Androgen receptor (Homo sapiens) (UniProt P10275). Nature of the experiment: qHTS assay to identify small molecule antagonists of the androgen receptor (AR) signaling pathway using the MDA cell line in the presence of 0.5 nM R1881 (AID 1259243). Also: nearly all actives have a fitted effect of over 50% in size. A digest of the protocol:
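MDA-kb2, MMTV-luc (AR/GR elements); 3,000 cells/well; cpd + 0.5 nM R1881 final; 16 hr 37C, 0% CO2; ONE-Glo 30 min RT; luminescence.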

Estrogen receptor (Homo sapiens), sequence (P03372 whole entry, looked up): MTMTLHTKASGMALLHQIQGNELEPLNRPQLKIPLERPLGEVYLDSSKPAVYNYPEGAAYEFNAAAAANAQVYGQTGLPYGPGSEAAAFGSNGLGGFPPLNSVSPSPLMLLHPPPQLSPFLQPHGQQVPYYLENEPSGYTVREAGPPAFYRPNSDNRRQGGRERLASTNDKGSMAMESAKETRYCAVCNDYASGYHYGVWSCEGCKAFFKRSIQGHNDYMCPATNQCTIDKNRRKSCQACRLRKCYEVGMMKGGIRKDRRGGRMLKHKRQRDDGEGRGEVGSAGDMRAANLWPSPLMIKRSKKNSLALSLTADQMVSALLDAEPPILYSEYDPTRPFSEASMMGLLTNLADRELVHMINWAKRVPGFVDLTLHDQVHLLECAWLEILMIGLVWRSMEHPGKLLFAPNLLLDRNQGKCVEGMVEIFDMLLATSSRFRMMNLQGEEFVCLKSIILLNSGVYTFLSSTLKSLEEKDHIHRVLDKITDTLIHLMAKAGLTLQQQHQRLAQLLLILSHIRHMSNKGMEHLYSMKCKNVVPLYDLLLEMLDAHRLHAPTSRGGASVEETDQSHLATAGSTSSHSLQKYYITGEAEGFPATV
Androgen receptor (Homo sapiens), sequence (P10275 whole entry, looked up): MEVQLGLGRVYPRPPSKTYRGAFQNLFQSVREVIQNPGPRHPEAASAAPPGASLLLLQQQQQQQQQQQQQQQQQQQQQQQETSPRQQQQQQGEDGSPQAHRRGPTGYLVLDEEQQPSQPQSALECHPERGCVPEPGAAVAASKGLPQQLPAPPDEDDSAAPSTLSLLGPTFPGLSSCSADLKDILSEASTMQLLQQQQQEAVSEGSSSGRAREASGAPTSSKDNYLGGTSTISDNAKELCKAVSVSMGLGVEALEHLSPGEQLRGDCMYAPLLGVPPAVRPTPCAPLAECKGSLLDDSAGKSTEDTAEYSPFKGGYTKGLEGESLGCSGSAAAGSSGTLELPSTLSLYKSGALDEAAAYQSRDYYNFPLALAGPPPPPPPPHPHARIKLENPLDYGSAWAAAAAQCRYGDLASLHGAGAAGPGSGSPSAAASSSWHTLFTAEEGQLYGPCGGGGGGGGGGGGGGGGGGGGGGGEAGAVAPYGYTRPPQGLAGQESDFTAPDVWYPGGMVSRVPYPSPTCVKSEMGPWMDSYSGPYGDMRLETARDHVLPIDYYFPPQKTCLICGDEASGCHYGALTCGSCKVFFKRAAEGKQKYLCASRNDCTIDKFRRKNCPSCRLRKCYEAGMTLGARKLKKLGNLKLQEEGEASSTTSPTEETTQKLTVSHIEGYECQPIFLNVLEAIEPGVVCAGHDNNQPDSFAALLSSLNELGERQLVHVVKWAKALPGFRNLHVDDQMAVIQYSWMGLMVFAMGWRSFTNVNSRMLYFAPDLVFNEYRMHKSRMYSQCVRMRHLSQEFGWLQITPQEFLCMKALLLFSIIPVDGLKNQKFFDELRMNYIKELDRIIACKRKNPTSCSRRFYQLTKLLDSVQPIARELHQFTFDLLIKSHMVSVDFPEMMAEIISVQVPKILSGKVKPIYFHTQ

In the case of `NCCN1CCNC1=O`, the Potency entry in experiment [1], in experiment [4] and in experiment [6] was “inactive” throughout. The result in experiment [2], in experiment [3], in [5] and in [7] was inactive.

In the case of `COC(=O)CCCCCCCCC(=O)OC`, the Potency result in [1], in [4] and in experiment [6] was “inactive” each time. For the same compound, the outcome in [2], in experiment [3], in [5] and in experiment [7] was inactive.

As for `CCC(C)OC(=O)N1CCCCC1CCO` (stereo not drawn), the Potency entry in experiment [1] and in [4] was “inactive” each time. Moreover, the result in experiment [2], in experiment [5] and in experiment [7] was inactive.

As to `CC(C)COC(=O)C(C)C`, the Potency result in [1] and in [4] was “inactive” each time. In addition, the outcome in experiment [2], in [3], in experiment [5] and in [7] was inactive.

Regarding `O=C(O)CCNC(=O)c1ccc(N=Nc2ccc(O)c(C(=O)O)c2)cc1`, the Potency entry in experiment [1], in experiment [9] and in experiment [4] was “inactive” in each case. The result in [8], in experiment [3], in experiment [5] and in experiment [7] was inactive.

For `CCCCCCCCC=O`, the outcome in experiment [2], in experiment [8], in experiment [5] and in experiment [7] was inactive. Also, the Potency result in experiment [4] was “inactive”.

Consider `C=C(C)C(=O)NCCCN(C)C`, for which the Potency entry in experiment [1] and in [4] was “inactive” each time. Moreover, the result in [2], in [5] and in experiment [7] was inactive.

In the case of `Cc1cc(C)c(NC(=O)CN(CC(=O)O)CC(=O)O)c(C)c1Br`, the Potency result in experiment [1], in experiment [9], in experiment [4] and in experiment [6] was “inactive” throughout. The outcome in experiment [2], in experiment [5] and in [7] was inactive.

For `COc1cc(C(=O)N2CCOCC2)cc(OC)c1OC`, the Potency entry in experiment [1], in experiment [9], in [4] and in experiment [6] was “inactive” in each case. The outcome in experiment [2], in experiment [5] and in experiment [7] was inactive.

Regarding `N[C@@H](CS)C(=O)O`, the Potency entry in [1], in experiment [4] and in experiment [6] was “inactive” each time. Moreover, the outcome in experiment [2], in experiment [5] and in experiment [7] was inactive.

For the compound `CC(=O)c1ccc(C)cc1`, the Potency result in experiment [1], in experiment [4] and in experiment [6] was “inactive” in each case. Besides, the outcome in experiment [2], in experiment [3], in experiment [5] and in [7] was inactive.

Consider `CCC(=O)/C=C/c1ccc(OC)cc1`, for which the Potency result in experiment [1] and in experiment [6] was “inactive” each time. For the same compound, the outcome in experiment [2], in experiment [3], in [5] and in experiment [7] was inactive. Also, the Potency in experiment [4] was 24.3 µM (active).

In the case of `CN(C)C(=O)C(CCN1CCC(O)(c2ccc(Cl)cc2)CC1)(c1ccccc1)c1ccccc1`, in experiment [4], the Potency entry was “inactive”. Further, the compound was classed as inactive in [5].

With `O=C(O)Cc1cc(I)c(Oc2cc(I)c(O)c(I)c2)c(I)c1`, the Potency result in experiment [1] and in experiment [4] was “inactive” throughout. The result in [2], in experiment [3], in experiment [5] and in experiment [7] was inactive.

With `CO[Si](CCCNCCC[Si](OC)(OC)OC)(OC)OC`, the Potency entry in experiment [1], in experiment [4] and in experiment [6] was “inactive” throughout. The outcome in [2], in experiment [3], in experiment [5] and in experiment [7] was inactive.

For the compound `COCc1ccc(COC)cc1`, the Potency result in [1], in experiment [4] and in experiment [6] was “inactive” throughout. The result in [2], in [3], in experiment [5] and in experiment [7] was inactive.

Consider `CC(C)(C)OC(=O)N1C[C@@H](F)C[C@H]1C(=O)O`, for which the Potency entry in experiment [1], in experiment [4] and in [6] was “inactive” throughout. Moreover, the outcome in [2], in experiment [3], in experiment [5] and in [7] was inactive.

On to `c1ccc(SCCSc2ccccc2)cc1`, for which, in experiment [1], the Potency entry was “inactive”. Besides, the outcome in experiment [2] and in experiment [5] was inactive.

`N#CC1(O)CCCCC1`: the Potency entry in experiment [1] and in experiment [4] was “inactive” each time. Further, the outcome in experiment [2] and in experiment [5] was inactive.

`c1cc(CN2CCCCC2)cc(OCCCNc2nc3ccccc3s2)c1`: the Potency result in experiment [1], in experiment [9] and in experiment [4] was “inactive” throughout. Moreover, the outcome in experiment [2] and in experiment [5] was inactive.

Regarding `Nc1ccc2cc(S(=O)(=O)O)ccc2c1`, the Potency result in experiment [1] and in experiment [4] was “inactive” in each case. The result in experiment [2], in experiment [3], in experiment [5] and in [7] was inactive.

As for `CCCCN(CCO)CCO`, the Potency result in experiment [1], in experiment [4] and in [6] was “inactive” each time. Moreover, the result in [2], in experiment [3], in experiment [5] and in [7] was inactive.

For the compound `NC(=O)c1ncn([C@@H]2O[C@H](CO)[C@@H](O)[C@H]2O)c1O`, the result in experiment [2], in experiment [8], in experiment [3], in experiment [5] and in experiment [7] was inactive. Also, the Potency result in experiment [9], in [4] and in experiment [6] was “inactive” each time.

Turning to `CC1(C)SC(C)(C)SC(C)(C)S1`, the outcome in experiment [2], in [8], in [3] and in experiment [5] was inactive. Further, the Potency entry in [10], in experiment [4] and in [6] was “inactive” throughout.

On to `Cc1c(C)n(CCN(C)C)c2ccc(C(=O)OCCN(C)C)cc12`, for which the Potency result in experiment [1], in experiment [4] and in experiment [6] was “inactive” each time. Further, the result in experiment [8], in experiment [3], in [5] and in experiment [7] was inactive. In addition, the Potency in experiment [9] was 11.2 µM (active).

`CCO[Si](CCCN=C=O)(OCC)OCC`: the Potency result in experiment [1], in experiment [4] and in [6] was “inactive” throughout. Moreover, the result in experiment [8], in experiment [5] and in experiment [7] was inactive.

For `CO[Si](OC)(OC)OC`, the Potency result in [1], in experiment [4] and in [6] was “inactive” in each case. In addition, the outcome in experiment [2], in [5] and in [7] was inactive.

`CSc1ccc(C=O)cc1`: the Potency result in experiment [1], in experiment [4] and in experiment [6] was “inactive” each time. For the same compound, the result in [2], in [5] and in [7] was inactive.

In the case of `O=C(O)C(O)[C@H](O)[C@@H](O)[C@H](O)[C@H](O)CO` (stereo partly drawn), the Potency entry in experiment [1], in [4] and in experiment [6] was “inactive” each time. Further, the result in experiment [2], in experiment [3], in [5] and in [7] was inactive.
